Assay results: PubChem BioAssay (NCATS)
Where “and” joins values, the source holds several entries; their conditions need not be identical. Identical values can stand only once. Records with an inconclusive call do not appear. Entries that show only a call come without a potency. Calls of active or inactive are those of the source. Unless noted, the call rests on the fitted dose curve; in most records, active means well fitted curve in the direction sought with a large enough effect; inconclusive means small, poorly fitted or top-dose-only effect, or another doubt; inactive means no such curve, though single readings can be large; an effect the other way counts as inactive or inconclusive.

system: astro; assay: Drug repurposing screens with cells derived from glioblastoma tumor samples (AID 1345199); settings: viability, ATP luminescence, 48 h; series mostly up to 45.9 µM; further: nearly all actives have a fitted effect of over 40% in size; further: potency means the concentration at half of the fitted maximal effect
Summary of the method: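 Primary testing used CD133+ neurospheres from four GBM patients, seven concentrations, 48 h exposure and ATP-based viability; confirmation added three slower-growing patient lines.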

Compound | Potency
COC(COC(N)=O)C1=C(N2CC2)C(=O)C(C)=C(N2CC2)C1=O (stereo not drawn) | 2.24 µM (active)
O=c1c2ccccc2[se]n1-c1ccccc1 | 22.4 µM (active)
CN(C)[C@H](Cc1ccccc1)c1ccccc1 | inactive
O=C1CN=C(c2ccccc2)c2cc(Cl)ccc2N1CC1CC1 | inactive
CCN(CC)CCO[C@H]1CC[C@@]2(C)C(=CC[C@@H]3[C@@H]2CC[C@]2(C)C(=O)CC[C@@H]32)C1 | inactive
CC1(C)[C@H](C=C(Cl)Cl)[C@H]1C(=O)OCc1c(F)c(F)cc(F)c1F | inactive
CO[C@H]1[C@@H](O)C[C@H](O[C@H]2[C@@H](O)C[C@H](O[C@H]3[C@@H](O)C[C@H](O[C@H]4CC[C@@]5(C)[C@H](CC[C@@H]6[C@@H]5C[C@@H](O)[C@]5(C)[C@@H](C7=CC(=O)OC7)CC[C@]65O)C4)O[C@@H]3C)O[C@@H]2C)O[C@@H]1C | 0.282 µM (active)
CNC1(c2ccccc2Cl)CCCCC1=O (stereo not drawn) | inactive
ClC=C(Cl)Cl | inactive
Cc1ccccc1-n1c(C)nc2ccccc2c1=O | inactive
[Cl-].[Cl-].[Hg+2] | 7.94 µM (active)
C[C@H]1CC[C@]2(NC1)O[C@H]1C[C@H]3[C@@H]4CC[C@H]5C[C@@H](O[C@@H]6O[C@H](CO)[C@H](O[C@@H]7O[C@H](CO)[C@@H](O)[C@H](O[C@@H]8OC[C@@H](O)[C@H](O)[C@H]8O)[C@H]7O[C@@H]7O[C@H](CO)[C@@H](O)[C@H](O)[C@H]7O)[C@H](O)[C@H]6O)CC[C@]5(C)[C@H]4CC[C@]3(C)[C@H]1[C@@H]2C | 3.16 µM (active)
O=C(C[C@@H]1NCCC[C@H]1O)Cn1cnc2cc(Br)c(Cl)cc2c1=O | inactive
[H+].[H+].[Hg+2].[O-]B([O-])[O-].[c-]1ccccc1 | 2.82 µM (active)
Cc1cc(C)cc(C(=O)OC2C[C@H]3CC[C@@H](C2)N3C)c1 (stereo partly drawn) | inactive
CN1C2CCC1CC(OC(c1ccccc1)c1ccc(Cl)cc1)C2 (stereo not drawn) | 17.8 µM (active)
CCNC(C)Cc1cccc(C(F)(F)F)c1 (stereo not drawn) | inactive
CNC(=O)Oc1ccccc1C(=O)Nc1ccccc1 | 22.4 µM (active)
O=C1C=C2C=C[C@@H]3C[C@@]2(O1)[C@H]1CCCCN31 | 17.8 µM (active)
CCOC(=O)c1ccccc1C(=O)OCC | inactive
C[C@@H](Cc1ccccc1)NCCC(c1ccccc1)c1ccccc1 | inactive
[2H]C([2H])([2H])[C@H](N)Cc1ccccc1 | inactive
FC(F)OC(F)(F)C(F)Cl (stereo not drawn) | inactive
CC(=O)O[C@H]1C[C@H](O[C@H]2[C@@H](O)C[C@H](O[C@H]3[C@@H](O)C[C@H](OC4CC[C@@]5(C)[C@H](CC[C@@H]6[C@@H]5CC[C@]5(C)[C@@H](C7=CC(=O)OC7)CC[C@]65O)C4)O[C@@H]3C)O[C@@H]2C)O[C@H](C)[C@H]1O[C@@H]1O[C@H](CO)[C@@H](O)[C@H](O)[C@H]1O (stereo partly drawn) | 0.251 µM (active)
CC(=O)O[C@H]1C[C@H](O[C@H]2[C@@H](O)C[C@H](O[C@H]3[C@@H](O)C[C@H](O[C@H]4CC[C@@]5(C)[C@H](CC[C@@H]6[C@@H]5C[C@@H](O)[C@]5(C)[C@@H](C7=CC(=O)OC7)CC[C@]65O)C4)O[C@@H]3C)O[C@@H]2C)O[C@H](C)[C@H]1O[C@@H]1O[C@H](CO)[C@@H](O)[C@H](O)[C@H]1O | 0.282 µM (active)

system: not listed separately; assay: qHTS assay to identify inhibitors of the type 1 interferon - major histocompatibility complex class I in skeletal muscle: Counter screen cell viability and HiBit confirmation (AID 1347412); settings: iHSKM muscle cells + IFN-b, HiBiT or CellTiter-Glo, 24 h; Potency: HiBiT; Viability, at 45.9 µM (top of the series); further: nearly all actives have a fitted effect of over 60% in size; further: potency means the concentration at half of the fitted maximal effect
Summary of the method: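 Human myoblast knock-in line, 4.0 ng/ml IFN-beta stimulation, 24 h compound treatment. Endpoints: HiBiT lytic luminescence (HLA-B level) and CellTiter Glo (ATP). Dosing 12 concentrations, 3-fold steps, 46 uM highest final.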

Compound | Potency
CC1(C(=O)O)C2CCC(O2)C1(C)C(=O)O (stereo not drawn) | inactive
C[C@@H]1O[C@@H](O[C@H]2C[C@@H](O)[C@]3(CO)[C@@H]4C(CC[C@]3(O)C2)[C@@]2(O)CC[C@H]([C@@H]3COC(=O)C3)[C@@]2(C)C[C@H]4O)[C@H](O)[C@H](O)[C@H]1O (stereo partly drawn) | 0.557 µM (active)
c1ccc2c(c1)[I+]c1ccccc1-2 | 7.01 µM (active)
CNc1ccc2oc(C[C@H]3O[C@@]4(CC[C@H]3C)O[C@H]([C@H](C)C(=O)c3ccc[nH]3)[C@H](C)C[C@H]4C)nc2c1C(=O)O | 2.49 µM (active)
Cc1c2ccncc2c(C)c2c1[nH]c1ccccc12 | 15.7 µM (active)
CC(C)(C)c1cc(C=C(C#N)C#N)cc(C(C)(C)C)c1O | inactive

molecular target: Nuclear receptor subfamily 1 group I member 2 (Rattus norvegicus) (UniProt Q9R1A7); assay: qHTS assay for small molecule activators of the rat pregnane X receptor (rPXR) signaling pathway (AID 651751; call rule not given here); settings: rPXR reporter cells, luciferase (One-Glo), 24 h
Sequence (Q9R1A7 whole entry, looked up): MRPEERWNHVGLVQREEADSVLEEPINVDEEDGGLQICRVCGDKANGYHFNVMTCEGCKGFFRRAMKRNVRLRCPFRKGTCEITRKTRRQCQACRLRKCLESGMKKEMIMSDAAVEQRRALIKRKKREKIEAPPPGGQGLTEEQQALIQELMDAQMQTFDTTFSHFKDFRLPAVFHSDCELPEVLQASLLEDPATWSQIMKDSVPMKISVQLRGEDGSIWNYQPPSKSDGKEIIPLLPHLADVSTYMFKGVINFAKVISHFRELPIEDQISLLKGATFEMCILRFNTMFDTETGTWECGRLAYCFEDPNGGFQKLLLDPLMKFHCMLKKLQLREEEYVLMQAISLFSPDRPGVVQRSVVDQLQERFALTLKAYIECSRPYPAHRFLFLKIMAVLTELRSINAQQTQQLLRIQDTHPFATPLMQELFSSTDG

Compound | max response
O=C(O)c1cc[c]([Hg][Cl])cc1 | -6.42% (inactive)
O=C1C=CC(=O)C=C1 | 0.171% (inactive)
NNC(N)=O | 4.4% (inactive)
ClC=C(Cl)Cl | 1.22% (inactive) and -1.96% (inactive)
COc1ccc2c(c1OC)C(=O)OC2C1c2cc3c(cc2CCN1C)OCO3 (stereo not drawn) | 3.69% (inactive)
CCOC(=O)c1ccccc1C(=O)OCC | 2.54% (inactive) and 6.22% (inactive) and -3.04% (inactive)

system: not listed separately; assay: qHTS assay for small molecule activators of the human pregnane X receptor (PXR) signaling pathway (AID 720659; call rule not given here); settings: DPX-2 HepG2 CYP3A4-luciferase, 24 h; series mostly up to 92.3 µM

Compound | outcome
O=C(O)c1cc[c]([Hg][Cl])cc1 | inactive
O=C1C=CC(=O)C=C1 | inactive
CC[C@H](C)[C@H]1O[C@]2(C=C[C@@H]1C)C[C@@H]1C[C@@H](C/C=C(\C)[C@@H](O[C@H]3C[C@H](OC)[C@@H](O[C@H]4C[C@H](OC)[C@@H](O)[C@H](C)O4)[C@H](C)O3)[C@@H](C)/C=C/C=C3\CO[C@@H]4[C@H](O)C(C)=C[C@@H](C(=O)O1)[C@]34O)O2 | inactive
NNC(N)=O | inactive
ClC=C(Cl)Cl | inactive
CCOC(=O)c1ccccc1C(=O)OCC | inactive
